The whole screen tested about 69,000 compounds, of which about 8,600 (12%) showed an effect of 50% or more. This excerpt belongs to a sample that is enriched for strong results.
System: Plasmodium berghei
Test: Screen against P. berghei liver stage (PbLuc), transformed with Luciferase, at 10uM
Assay type: functional, HepG2
Settings: tested at 10 uM

In order of rising INHIBITION:
1. Cc1occc1C(=O)N1CCC(C(O)c2ccc(F)cc2)CC1 (configuration not stated)  -85.6%
2. Cn1cccc1C(=O)COc1ccc(S(N)(=O)=O)cc1  -55.3%
3. c1cncc(-c2ncnc3c2CCN(Cc2cccs2)CC3)c1  -49.8%
4. Cc1occc1C(=O)N1CCC(C(O)c2ccc(Cl)cc2)CC1 (configuration not stated)  -49.3%
5. CCCC(=O)N1CCC(Cc2ccccc2-c2ccccc2)(C(N)=O)C1 (configuration not stated)  -31%
6. CS(=O)(=O)N1CCC(Cc2cnc(Br)cn2)C1 (configuration not stated)  -29.9%
7. O=C(c1c[nH]c(=O)c(Cl)c1)N1CCc2ccccc2C1  -29.6%
8. O=C(c1ccc[nH]1)N1C[C@@H]2CC[C@H]1CN(c1ncccn1)C2  -16.5%
9. CC(C)Oc1ncc(C(=O)N2CCC(NC(=O)C3CC3)CC2)cc1Cl  -13.2%
10. Cc1ccc(CN2C[C@@H]3[C@@H](C(=O)N4CCCC4)CCS(=O)(=O)[C@@H]3C2)cc1  -10.9%
11. COc1cc(CSc2nnc(C)n2CC(N)=O)ccc1SC  -9.93%
12. CN(C)S(=O)(=O)N1CCC(C(O)c2ccc(Cl)cc2)CC1 (configuration not stated)  -9.8%
13. CCOCC(=O)N1CCC(C(O)c2ccc(F)cc2)CC1 (configuration not stated)  -6.99%
14. Cc1cc(N2CCC(C(=O)NC3CC3)CC2)nc(-c2ccncc2)n1  -0.219%
15. CN(C)C(=O)c1c[nH]nc1-c1ccc(CNC(=O)c2cnccn2)cc1  0.5%
16. CCn1c(CC2CCN(S(=O)(=O)N3CCCCC3)CC2)nn(C)c1=O  0.546%
17. CN1CCOCC12CCN(Cc1nccs1)CC2  0.804%
18. CCN1CCOCC12CCN(c1ccc(C#N)cc1)CC2  2.4%
19. O=C(CCc1ccccc1)N1CCC(N2CCNC2=O)CC1  2.61%
20. Cc1nc(C)n(C2CCCN(C(=O)c3ccc(OC(C)C)nc3)C2)n1 (configuration not stated)  5.907%
21. CCN1CCn2c(C)cnc2C12CCN(C(=O)NC)CC2  6.27%
22. Cc1ccc(C(=O)NC2CCN(CC(=O)N(C)c3ccccc3)CC2)o1  7.27%
23. COc1ccc(CNC(=O)Nc2cccnc2OC)cc1O  9.54%
24. O=C(CCc1cccs1)N1CCCC(N2CCNC2=O)C1 (configuration not stated)  11.6%
25. c1cnc(N2CCCC(Cc3nccs3)C2)nc1 (configuration not stated)  11.685%
26. O=C(c1ccc(O)nc1)N1CCc2ccc(O)cc2C1  11.7%
27. COc1cc(C)nc(N2CCN(C(=O)c3ccoc3C)CC2)n1  11.9%
28. O=C(O)c1ccccc1-n1cnc(CN2CCc3ccccc3C2)c1  12.8%
29. CCS(=O)(=O)N1CCO[C@H]2[C@H](Oc3ncccc3F)CC[C@@H]21  17.4%
30. O=C(C1CCOCC1)N1CCC2(CCN(Cc3nccs3)CC2)CC1  18.3%
31. Cc1ncc(-c2ccncc2)c(C2CCCN(C(=O)c3ccno3)C2)n1 (configuration not stated)  18.505%
32. O=C1CC(c2cccnc2)c2c(c(C(=O)O)cn2-c2ccccc2F)N1 (configuration not stated)  19.4%
33. Cc1ccccc1CNC(=O)Cn1ncc2c1c(C)nn2C  21.7%
34. Cc1c(CCC(=O)N2CCCC2c2ccnc(N(C)C)c2)cnn1C (configuration not stated)  23%
35. CC(C)Oc1ncc(C(=O)N2CCCC(C(=O)O)C2)cc1Cl (configuration not stated)  23.3%
36. CNC(=O)C1(CCCc2cnccn2)CCN1CCc1ccccc1 (configuration not stated)  23.8%
37. O=C(NC1CC1)c1cc(C2CC2)nc2onc(C3CCNCC3)c12  24.2%
38. Cc1ccc(N2CC[C@H]3OCC[C@@]3(C(=O)N(C)C)C2)nn1  24.3%
39. O=C(CCc1cccs1)N1CCC(N2CCNC2=O)CC1  27.8%
40. O=C(CCc1ccc(Cl)s1)N1CCCC(N2CCNC2=O)C1 (configuration not stated)  30%
41. CN(C)CCN(Cc1cccc(F)c1)C(=O)c1ccn(C)c(=O)c1  31.1%
42. CCN1CCOCC12CCN(c1cnccn1)CC2  32.1%
43. c1csc(CN2CCC3(CCCN3CC3CC3)CC2)n1  33%
44. Cc1noc(C)c1CN1CCOCC12CCN(c1cnccn1)CC2  34.9%
45. CS(=O)(=O)NC1CCN(C(=O)c2coc(CN3CCOCC3)c2)CC1  34.9%
46. CN(C)Cc1ccnc(C2CN(Cc3nccs3)CCO2)n1 (configuration not stated)  35.2%
47. Cc1cc(C)c(NC(=O)Nc2cnn(CC(O)CN(C)C)c2)c(C)c1 (configuration not stated)  35.4%
48. CNS(=O)(=O)c1ccc(CNC(=O)c2cccc(C)n2)cc1  37.4%
49. COCCN(C)C(=O)c1cc2c(s1)CCN2C(=O)C1CC1  37.5%
50. Cn1nc(C2CCCN2)c2c(C(=O)NC3CC3)cc(C3CC3)nc21 (configuration not stated)  40%
51. COCCN1CCOCC12CCN(c1cnccn1)CC2  42.1%
52. CC(C)CC(=O)N1C[C@@H]2CCN(c3ncccn3)C[C@@H]2C1  44.1%
53. O=C(NCC1CC1)[C@@H]1CCO[C@@H]2CCN(c3ncccn3)C[C@@H]21  44.2%
54. Cn1nc(C2CCNC2)c2c(C(=O)NC3CC3)cc(C3CC3)nc21 (configuration not stated)  45.8%
55. O=C(C1CCOC1)N1CCC2(CCN(Cc3nccs3)C2)CC1 (configuration not stated)  46.2%
56. Cn1nc(C2CCNC2)c2c(C(=O)NCC(F)(F)F)cc(C3CC3)nc21 (configuration not stated)  47.4%
57. Cc1noc(C)c1CN1CCOCC12CCN(c1ncccn1)CC2  47.5%
58. O=C1C[C@H]2[C@@H](CCN2C(=O)c2ccc[nH]2)N1CCN1CCCC1  47.9%
59. COCCN1CCOCC12CCN(c1ccc(C#N)cc1)CC2  49.7%
60. CCN(C)S(=O)(=O)N1CCC(C(O)c2ccc(Cl)cc2)CC1 (configuration not stated)  50.1%
61. c1csc(CN2CCC3(CC2)COCCN3CC2CC2)n1  50.7%
62. CCN(C)S(=O)(=O)N1CCC(C(O)c2ccc(F)cc2)CC1 (configuration not stated)  51.1%
63. O=C(C1CCOC1)N1CCC2(CCN(Cc3nccs3)CC2)CC1 (configuration not stated)  52%
64. Cn1nc(C2CCCNC2)c2c(C(=O)NC3CC3)cc(C3CC3)nc21 (configuration not stated)  52.4%
65. COCCN1CCOCC12CCN(c1nccs1)CC2  53.9%
66. CCN1CCOCC12CCN(c1nccs1)CC2  54.8%
67. Cn1nc(C2CCNCC2)c2c(C(=O)NC3CC3)cc(C3CC3)nc21  59.8%
68. O=C(CCc1ccc(Cl)s1)N1CCC(N2CCNC2=O)CC1  60.9%
69. Cc1noc(C)c1CN1CCOCC12CCN(c1nccs1)CC2  67.5%
70. O=C(CCCc1cccs1)N1CCC(N2CCNC2=O)CC1  70.8%
71. O=C(c1cnc(OCC(F)(F)F)c(Cl)c1)N1CCc2ccc(O)cc2C1  70.9%
72. CC(C)Oc1ncc(C(=O)N2CCc3ccc(O)cc3C2)cc1Cl  77.1%
